Data: PubChem BioAssay AID1159580 (chemical genetic matrix, 2015)
In all, about 5,500 compounds went through this assay and about 2,000 (36%) were called active. Not shown: some 18% with an inconclusive outcome. Rule as the data show it: active = normalized growth mostly below about 0.91 (no sharp cut-off); inconclusive = no clear call, values can overlap the other calls; inactive = mostly above about 0.92. The list shows a part of the results.

Experiment: chemical genetic growth profiling, strain panel (AID 1159580);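 also: tested at 20 µM; growth read once vehicle control cultures reached saturation at 30 °C; 1 = growth at the plate median or of vehicle wells; lower values mean less growth of the strain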
Conditions: S. cerevisiae deletion strains, growth OD

Measured: normalized growth

O=C(OCc1ccccc1Br)c1cc([N+](=O)[O-])cc([N+](=O)[O-])c1
inactive: locus YAR019C, strain CDC15, active compounds read low 0.973 | locus YBL105C, strain PKC1, active compounds read low 0.986 | locus YBR135W, strain CKS1, active compounds read low 0.969 | locus YBR136W, strain MEC1, active compounds read low 0.98 | locus YBR160W, strain CDC28, active compounds read low 0.988 | locus YDL017W, strain CDC7, active compounds read low 0.984 | locus YDL028C, strain MPS1, active compounds read low 0.981 | locus YDL101C, strain DUN1, active compounds read low 0.985 | locus YDL108W, strain KIN28, active compounds read low 0.969 | locus YDL132W, strain cdc53, active compounds read low 0.961 | locus YDL214C, strain PRR2, active compounds read low 0.846 | locus YDR052C, strain DBF4, active compounds read low 0.984 | locus YDR054C, strain cdc34, active compounds read low 0.965 | locus YDR226W, strain ADK1, active compounds read low 0.981 | locus YDR477W, strain SNF1, active compounds read low 0.841 | locus YER123W, strain YCK3, active compounds read low 0.84 | locus YER133W, strain GLC7, active compounds read low 0.888 | locus YFL009W, strain cdc4, active compounds read low 0.983 | locus YFL029C, strain CAK1, active compounds read low 0.975 | locus YFR003C, strain YPI1, active compounds read low 0.977 | locus YFR019W, strain FAB1, active compounds read low 0.905 | locus YFR028C, strain CDC14, active compounds read low 0.974 | locus YGR040W, strain KSS1, active compounds read low 0.868 | locus YGR052W, strain FMP48, active compounds read low 0.871 | locus YGR092W, strain DBF2, active compounds read low 0.757 | locus YHR030C, strain SLT2, active compounds read low 0.92 | locus YHR079C, strain IRE1, active compounds read low 0.96 | locus YHR082C, strain KSP1, active compounds read low 0.923 | locus YHR205W, strain SCH9, active compounds read low 0.83 | locus YIL147C, strain SLN1, active compounds read low 0.976 | locus YJL095W, strain BCK1, active compounds read low 0.92 | locus YJL128C, strain PBS2, active compounds read low 0.944 | locus YJL157C, strain FAR1, active compounds read low 0.825 | locus YJR016C, strain ILV3, active compounds read low 0.973 | locus YJR066W, strain TOR1 (second series), active compounds read low 0.781 | locus YJR066W, strain TOR1, active compounds read low 0.885 | locus YKL048C, strain ELM1, active compounds read low 0.922 | locus YKL067W, strain YNK1, active compounds read low 0.876 | locus YKL101W, strain HSL1, active compounds read low 0.88 | locus YKL193C, strain SDS22, active compounds read low 0.974 | locus YKL203C, strain TOR2, active compounds read low 0.939 | locus YLR113W, strain HOG1, active compounds read low 0.892 | locus YLR133W, strain CKI1, active compounds read low 0.887 | locus YLR403W, strain SFP1, active compounds read low 0.857 | locus YML070W, strain DAK1, active compounds read low 0.825 | locus YMR001C, strain CDC5, active compounds read low 0.967 | locus YMR205C, strain PFK2 (second series), active compounds read low 0.842 | locus YMR277W, strain FCP1, active compounds read low 0.988 | locus YNL006W, strain LST8, active compounds read low 0.974 | locus YNL020C, strain ARK1, active compounds read low 0.869 | locus YNL161W, strain CBK1, active compounds read low 0.988 | locus YNL183C, strain NPR1, active compounds read low 0.947 | locus YNL207W, strain RIO2, active compounds read low 0.966 | locus YNL222W, strain SSU72, active compounds read low 0.989 | locus YNL307C, strain MCK1 (second series), active compounds read low 0.877 | locus YOL078W, strain AVO1, active compounds read low 0.978 | locus YOL136C, strain PFK27, active compounds read low 0.867 | locus YOR061W, strain CKA2, active compounds read low 0.809 | locus YOR119C, strain RIO1, active compounds read low 0.952 | locus YOR231W, strain MKK1, active compounds read low 0.937 | locus YOR329C, strain SCD5, active compounds read low 0.973 | locus YPL031C, strain PHO85, active compounds read low 0.876 | locus YPL153C, strain RAD53, active compounds read low 0.866 | locus YPL204W, strain HRR25, active compounds read low 0.86 | locus YPL209C, strain IPL1, active compounds read low 0.984 | locus YPR025C, strain CCL1, active compounds read low 0.982 | locus YPR106W, strain ISR1, active compounds read low 0.976 | locus YPR111W, strain DBF20, active compounds read low 0.973 | strain NNK1, active compounds read low 0.977 | strain TSCII, active compounds read low 0.976
